Source: PubChem BioAssay (NCI)
This is part of a sample that, as a whole, favours compounds with a hit. Of some 83,000 tested, about 20% had one in any assay.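 Each cell line was grown in a 96-well plate and treated with one concentration of compound for 48 hours. Values below 10 were considered active.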 A number with no mark means an inactive call. The source made the active and inactive calls.

How the values were obtained:
Assay in all cases: NCI-60 one-dose screen, 48 h (100 = growth as untreated, 0 = no growth, -100 = all killed)
Conditions in all cases: 10 µM unless noted
SK-MEL-2 melanoma = test system: SK-MEL-2 melanoma
EKVX NSCLC = test system: EKVX NSCLC
SN12C renal = test system: SN12C renal
TK-10 renal = test system: TK-10 renal
ACHN renal = test system: ACHN renal
CAKI-1 renal = test system: CAKI-1 renal
A498 renal = test system: A498 renal
CCRF-CEM leukemia = test system: CCRF-CEM leukemia
MOLT-4 leukemia = test system: MOLT-4 leukemia

| Compound | growth (SK-MEL-2 melanoma) | growth (EKVX NSCLC) | growth (SN12C renal) | growth (TK-10 renal) | growth (ACHN renal) | growth (CAKI-1 renal) | growth (A498 renal) | growth (CCRF-CEM leukemia) | growth (MOLT-4 leukemia) |
| --- | --- | --- | --- | --- | --- | --- | --- | --- | --- |
| Cc1ccc(/C=C2\COc3ccc(O)cc3C2=O)cc1 | 117% | 97.8% | 79.9% | 102% | 94% | 80.8% | 109% | 2.21% (active) | 40.6% |
| C=C1C(=O)O[C@H]2[C@H]1CC/C(COC(=O)/C=C\C(=O)NCc1ccc(Cn3c(=O)sn(CCI)c3=O)cc1)=C\CC[C@@]1(C)O[C@@H]21 | 75% | 61.7% | 57.9% | 19.4% | 15.9% | 25.7% | 143% | -28.2% (active) | 3.38% (active) |
| Cc1cc(S(=O)(=O)/N=C(\N)n2nc(C)c(C)c2C)c(SCc2ccccc2)cc1Cl | -12.3% (active) | 38.9% | 76.3% | 116% | 71.2% | 71.9% | 85.1% | 41.5% | 46% |
| Cn1c(=O)c2nc(/C=C/c3ccccc3)c(=O)[nH]c2n(C)c1=S | 109% | 101% | 104% | 115% | 105% | 92.1% | 97.8% | 101% | 103% |
| c1ccc(-c2oc(-c3ccccc3)c(CN3CCCCC3)c2CN2CCCCC2)cc1 | 48.4% | 41% | 31.2% | 42.2% | 44.9% | 38.1% | 17.5% | 24.1% | 15.2% |
| CC/C(=C(/c1ccc(Cl)cc1)c1ccc(OCCN(C)C)cc1)c1ccc(Cl)cc1 | 80.9% | 73.7% | 81.3% | 77.8% | 83.9% | 60.4% | 59% | 62.5% | 58.2% |
| C#CCNC(=O)[C@H](CC)[C@H]1CC[C@H](C)[C@H]([C@@H](C)[C@H](O)[C@H](C)C(=O)[C@H](CC)C2O[C@]3(C=CC(=O)[C@]4(CC[C@@](C)([C@H]5CC[C@](O)(CC)[C@H](C)O5)O4)O3)[C@H](C)C[C@@H]2C)O1 (stereo partly drawn) | 45% | 51.3% | 48.7% | 87.1% | 45% | 17.4% | 38.5% | 27.3% | 32.4% |
| CCOC(=O)C(=O)C(C(=O)OCC)c1ccccc1 (stereo not drawn) | 101% | 103% | 108% | 106% | 105% | 97.9% | 107% | 90.4% | 90% |
| N#Cc1nc(-c2ccccc2)oc1S(=O)(=O)N1CCN(c2ccccc2)CC1 | 84.4% | 116% | 88% | 104% | 102% | 109% | 95.1% | 2.42% (active) | 12.2% |
| Cn1cc(-c2csc(-c3c[nH]c4ccc(Br)cc34)n2)c2ccnc(Cl)c21 | 85.4% | 69.1% | 67.5% | 56.3% | 39.2% | 66.5% | 51.6% | 39.5% | 56.4% |
| C=C(C)[C@@H]1CC[C@]2(CO)CC[C@]3(C)[C@H](CC[C@@H]4[C@@]5(C)CC[C@H](NCO)C(C)(C)[C@@H]5CC[C@]43C)[C@@H]12 | -60.9% (active) | 8.09% (active) | -92.4% (active) | -64.8% (active) | -99.2% (active) | -96.9% (active) | 79% | -9.15% (active) | -26.7% (active) |
| C#Cc1c2c(c(OC)c3c1OCO3)[C@H]([C@H]1OC(=O)c3c1ccc(OC)c3OC)N(C)CC2 | 67.7% | 89.8% | 100% | 76.1% | 93.6% | 86.3% | 72.6% | 80.7% | 77.3% |
| CCCCCCCC[C@@H]1N[C@@H](C(=O)OC)Cc2c1[nH]c1ccccc21 | 109% | 92% | 97.4% | 101% | 94.6% | 78.8% | 88.7% | 92.3% | 93% |
| COc1ccc(CNc2c3ccccc3nc3ccccc23)cc1 | 60.1% | 49.7% | 32.2% | 49.5% | 18.8% | 29.3% | 10% | 39% | 9.38% (active) |
| CC(=O)N1N=C(c2ccc(Nc3nc(Nc4ccccc4)nc(Nc4ccccc4)n3)cc2)CC1c1ccccc1 (stereo not drawn) | 58.6% | 79.7% | 99.6% | 87.7% | 93.5% | 90.2% | 82.4% | 68.2% | 75.1% |
| O=C(Nc1cccc(-c2ccc(N3CCOCC3)nn2)c1)Nc1cccc(C(F)(F)F)c1 | 70% | 63.7% | 66.6% | 70.6% | 65.7% | 87.9% | 80.3% | 26% | 22.9% |
| Cc1ccc(-c2nc([P+](c3ccccc3)(c3ccccc3)c3ccccc3)c(S(=O)(=O)c3ccc(C)cc3)o2)cc1 | 22.1% | 22.6% | 3.91% (active) | 2.83% (active) | -13.4% (active) | 5.62% (active) | -0.861% (active) | -6.52% (active) | -3.24% (active) |
| CCSc1oc(-c2ccccc2)nc1[P+](c1ccccc1)(c1ccccc1)c1ccccc1 | -9.57% (active) | 11% | 3.37% (active) | 24.1% | – | 1.2% (active) | -32.8% (active) | 11.1% | 1.34% (active) |
| O=S(=O)(Nc1ccc(Cl)c(C(F)(F)F)c1)c1ccc(-c2cnc(C3CC3)o2)cc1 | 5.31% (active) | 31.5% | 10.7% | 3.01% (active) | 34.6% | 35.6% | -8.08% (active) | 9.87% (active) | 5.21% (active) |

| Compound | growth (SK-MEL-2 melanoma) | growth (EKVX NSCLC) | growth (SN12C renal) | growth (TK-10 renal) | growth (ACHN renal) | growth (CAKI-1 renal) | growth (A498 renal) | growth (CCRF-CEM leukemia) | growth (MOLT-4 leukemia) |
| --- | --- | --- | --- | --- | --- | --- | --- | --- | --- |
| CCn1c(SCC(=O)N/N=C(\C)c2ccc(Cl)cc2)nc2c1c(=O)n(C)c(=O)n2C | 116% | 97.9% | 100% | 125% | 99.5% | 85.3% | 91.3% | 99.6% | 92.2% |
| COc1cc2c(cc1OCCCN1CCN(CCCOc3cc4c(cc3OC)C(=O)N3CC(F)(F)C[C@H]3C=N4)CC1)N=C[C@@H]1CC(F)(F)CN1C2=O | 90.6% | 197% | 54.7% | 115% | 78.3% | 35% | 86.1% | -28.2% (active) | 26.9% |
| N#Cc1nc(-c2ccc(F)cc2)oc1S(=O)(=O)N1CCOCC1 | 83.6% | 96.2% | 82.1% | -80.9% (active) | -99.9% (active) | 78.5% | 128% | 3.08% (active) | – |
| C=CCc1c(O)c(C(=O)/C=C/c2ccccc2)c(OC)c2ccoc12 | 11.5% | 64.6% | 57% | 38.8% | – | 13.1% | -10.9% (active) | 21.3% | – |
| O=C(Nc1nc2cc(C(=O)N3CCN(C(c4ccccc4)c4ccccc4)CC3)ccc2o1)c1ccc(NC2CCCCC2)c([N+](=O)[O-])c1 | 90.8% | 52.5% | 53.8% | 84.5% | 47% | 54.5% | 76.2% | 28.3% | 47.9% |
| CC(O)(c1ccccc1)C(c1ccccc1)C1CCCCN1 (stereo not drawn) | 117% | 104% | 93.1% | 102% | 107% | 102% | 106% | 101% | 99.7% |
| CCOC(=O)c1ccc2c(c1)nc(-c1ccccc1)n2C1CCCCC1 | 86.1% | 83% | 105% | 116% | 112% | 101% | 97.8% | 79.4% | 85.5% |
| C#CCOc1cccc(Nc2ncnc3ccc(NC(=O)C=C)cc23)c1 | 55% | 32% | 29.7% | -8.81% (active) | 14.9% | 10.2% | 33.5% | 25.1% | 59.8% |
| CCN(CC)S(=O)(=O)c1ccc(S(=O)(=O)N2CCC[C@@H](C(=O)N3CCN(c4nc(C(C)C)no4)CC3)C2)cc1 | 94.6% | 55.1% | 84.9% | 74.5% | 68.5% | 58.4% | 6.31% (active) | 63.7% | 61.1% |
| COC(=O)/C=C1/SC(=Nc2ccc(C(F)(F)F)cc2)N(CCc2c[nH]c3ccc(O)cc23)C1=O | -33.5% (active) | 41.1% | -69% (active) | 11.7% | -46.1% (active) | 31.4% | -1.57% (active) | -9.32% (active) | -36.2% (active) |
| CCN1C(=S)N(c2ccccc2)C2NC(=S)N(/N=C/C=C/c3ccccc3OC)C21 (stereo not drawn) | 32.8% | 48.2% | 24.6% | 68.6% | 33.3% | 27.7% | 1.17% (active) | 9.27% (active) | 9.49% (active) |
| CSc1oc(C)nc1[P+](c1ccccc1)(c1ccccc1)c1ccccc1 | 84.4% | 73.8% | 82.2% | 88.2% | 97.6% | 88% | 64.5% | 51.8% | 68% |
| COc1ccc(C(C)=O)cc1S(=O)(=O)Nc1c(N)nc(SC)[nH]c1=O | 111% | 101% | 103% | 109% | – | 93.2% | 106% | 107% | 99.6% |
| COC(=O)[C@]12CCC(C)(C)C[C@H]1[C@H]1/C(=N/OCCc3nn[nH]n3)C[C@@H]3[C@@]4(C)CC[C@H](OC(C)=O)C(C)(C)[C@@H]4CC[C@@]3(C)[C@]1(C)CC2 | 58.8% | 35.6% | 39% | 55.6% | 32.8% | 39.8% | -19% (active) | 33.5% | 27.6% |
| CN(C)CC(C)(C)C(=O)/C=C/c1ccccc1 | -74.2% [25 µM] (active) | -18.5% [25 µM] (active) | -34.1% [25 µM] (active) | -9.48% [25 µM] (active) | -71.4% [25 µM] (active) | -6.22% [25 µM] (active) | -14.7% [25 µM] (active) | 2.8% [25 µM] (active) | -5.22% [25 µM] (active) |
| CC(C)c1ccc(C(=O)Nc2sc3c(c2C(N)=O)CCC(=O)C3)cc1 | -21.5% (active) | 16.1% | 2.75% (active) | -10.6% (active) | -96.8% (active) | -43.9% (active) | 62.5% | 2.5% (active) | -8.16% (active) |
| N#CC(C#N)N=Nc1ccc(Br)cc1 | 82.1% | 55.9% | 21.3% | 36.5% | 16.6% | 6.33% (active) | 100% | 9.65% (active) | 31.8% |
| CC1CCN(S(=O)(=O)c2ccc(S(=O)(=O)N3CCCC(c4nc5c(nnn5Cc5cccc(Cl)c5)c(=O)[nH]4)C3)cc2)CC1 (stereo not drawn) | 46.9% | 69.1% | 47.3% | 71.5% | 71.7% | 22.2% | 38% | 15.2% | 19.2% |
